Molecules are shown by their SMILES. The panel holds about 79,000 compounds, 15% with a hit somewhere; the sample as a whole holds those more often. Values without a mark were called inactive. Active and inactive are the calls of the source. Cut-off read from the data, not from the text of the source: active = growth inhibition above about 70%; inactive = the rest.

A short description of the first experiment: NCI Yeast Anticancer Drug Screen. Data for the sgs1 mgt1 strain (AID 161).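 Note: 0% = growth of cultures given vehicle only.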 The note with it: S. cerevisiae sgs1 mgt1 strain, at 5.0 µM (retest, dose inferred, filed as 0.5), active compounds read high. An outline of the steps: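 This yeast growth screen uses a strain with defined DNA-repair lesions; compound-treated growth is compared with vehicle-treated growth.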
`COC(=O)[C@H]1O[C@H]1c1ccncc1`: the growth inhibition was 5%.
For `O=[N+]([O-])c1ccc(NSc2ccccc2)cc1`, the growth inhibition is 5%.
On the same count and under the same terms, the same measure for `OCCOCCO[P+]1(OCCOCCO)n2c3ccc2C(c2ccccc2)=C2C=CC(=N2)C(c2ccccc2)=c2ccc(n21)=C(c1ccccc1)C1=NC(=C3c2ccccc2)C=C1`: 99% (active); for `NCCSC1(O)C(=O)c2ccccc2-c2ccccc21` (stereo not given): 32%.
Still for that read-out and setting: the same measure for `C/C=C(\C)C(=O)O[C@@H]1CC(C)(C)CC2C3=CCC4[C@]56CC[C@](O)(OC5)C(C)(C)C6CC[C@@]4(C)C3(C)CC[C@]21C(=O)O` (stereo not given in full): 55%.
The same measure, in the same setting: the same measure for `CSC(=S)NN=C1CCCCC1`: 49%.
Regarding `O=C1c2ccccc2C(O)(C#Cc2ccccc2)c2cnccc21` (stereo not given), the growth inhibition is -1%.
Same read-out and setting: the same measure for `CCCCCC(CCCCC)C(=O)O`: -20%; for `CC(C)(N=Nc1ccc([N+](=O)[O-])cc1)[N+](=O)[O-]`: 18%; for `CCCCCCCCCCCCCC(=O)N1CCOCC1`: -3%.
For `CCOc1ccccc1-c1nc2c(s1)C(=O)c1ccccc1C2=O`, the growth inhibition is 85% (active).
Turning to `c1ccc2c(c1)C[n+]1ccc3ccccc3c1-c1c3ccccc3cc[n+]1C2`, the growth inhibition is 11%.
For `Nc1cc2c(c[n+](CCCCCCCCCC[n+]3cc4c5ccccc5c(N)cc4c4ccccc43)c3ccccc23)c2ccccc12`, the growth inhibition is 56%.
The same measure, in the same setting: the same measure for `Cc1ccc(N=C(N)NN=C(c2ccc(Cl)cc2)c2ccc(Cl)cc2)cc1`: 7%.
Same read-out and setting: the value for `O/N=C(/C[n+]1csc2ccccc21)c1ccccc1` was -9%; that for `COc1ccc(C2Oc3c(cccc3OC)C=C2[N+](=O)[O-])cc1` (stereo not given) was 40%.
Consider `O=C(O)c1c2c(cc3c1CC1(Cc4cc5c(cc4C1=O)CCC5)C3)CCC2` (stereo not given), for which the growth inhibition was 57%.
With `CSc1ncnc2ncn(C3OC(CO)C(O)C3O)c12` (stereo not given), the growth inhibition was -11%.
For `CC1SC(=S)N(c2ccc(Cl)cc2)C1=O` (stereo not given), the growth inhibition is 2%.
As for `CCOC(=O)C(C(C)=O)C1=C(Cl)C(=O)c2ccccc2C1=O` (stereo not given), the growth inhibition was 96% (active).
The same measure, in the same setting: the same measure for `CC(C)(C)c1cc(C(O)(C(F)(F)F)C(F)(F)F)c(S)c(C(O)(C(F)(F)F)C(F)(F)F)c1`: 9%; for `O=[N+]([O-])C1C(c2ccccc2)CC=CC1N1CCCC1` (stereo not given): 17%; for `COc1ccc2nc3cc(Cl)ccc3c(NCCNc3c4ccc(Cl)cc4nc4ccc(OC)cc34)c2c1`: 20%.
Still for that read-out and setting: the value for `CCN(CC)CCNc1nc(N)c2nc(-c3ccccc3)c(-c3ccccc3)nc2n1` was -4%; that for `CC(=O)OCC(=O)[C@@]1(O)CC[C@H]2[C@@H]3CCC4=CC(=O)C=C[C@]4(C)[C@@]3(F)[C@@H](O)C[C@@]21C` was -4%.
The same measure, in the same setting: the same measure for `O=Cc1cc(S(=O)(=O)c2ccc(O)c(C=O)c2)ccc1O`: 17%.
Turning to `OCc1cccc2c1Oc1ccccc1S2`, the growth inhibition was 1%.
Same read-out and setting: the same measure for `O=C(CCN1CCCC1)c1ccc(Oc2ccc(F)cc2)cc1`: 31%.
Still for that read-out and setting: the same measure for `Cc1ccccc1N1CCN(c2c3c(nc4ccccc24)CCCCC3)CC1`: 7%; for `CNC(Cc1ccccc1)c1ccc(OC)c2ccccc12` (stereo not given): -3%.
For `CCCCN(CCCC)Cc1ccc(NC(C(=O)c2ccccc2)c2ccccc2)cc1` (stereo not given), the growth inhibition was 5%.
With `CCS(=O)(=O)/C=C(\C#Cc1ccccc1)c1ccccc1`, the growth inhibition is 5%.
On the same count and under the same terms, the value for `CN(C)c1c([N+](=O)[O-])cc(N2C(=O)C=CC2=O)cc1[N+](=O)[O-]` was 23%; that for `CNC(=N)c1ccc(NC(=N)c2ccc(NC(=O)c3ccc(C(=O)Nc4ccc(C(=N)Nc5ccc(C(=N)NC)cc5)cc4)cc3)cc2)cc1` was 52%; that for `O=[N+]([O-])c1ccc(-c2nc3ccc(F)cc3[nH]2)o1` was 86% (active).
With `CCCCCCC(=O)CC(SCCN)c1ccccc1Cl` (stereo not given), the growth inhibition was -12%.
Consider `O=C(CC(c1ccccc1Cl)C(C(=O)O)c1ccccc1)c1ccccc1` (stereo not given), for which the growth inhibition is 6%.
Still for that read-out and setting: the value for `CC([N+](=O)[O-])C1(O)C(=O)c2cccc3cccc1c23` (stereo not given) was 11%.
Still for that read-out and setting: the same measure for `CC(=O)N(C1=C(Cl)C(=O)c2ccccc2C1=O)c1ccc(Cl)cc1`: 100% (active).
On the same count and under the same terms, the value for `CCOC(=N)CCCSSc1ccc(N=[N+]=[N-])cc1` was -5%.

Staying with this experiment, now noted: S. cerevisiae sgs1 mgt1 strain, at 50.0 µM (retest, dose inferred, filed as 5.0), active compounds read high.
`COC(=O)[C@H]1O[C@H]1c1ccncc1`: the growth inhibition is -2%.
As for `O=[N+]([O-])c1ccc(NSc2ccccc2)cc1`, the growth inhibition is 97% (active).
On the same count and under the same terms, the value for `OCCOCCO[P+]1(OCCOCCO)n2c3ccc2C(c2ccccc2)=C2C=CC(=N2)C(c2ccccc2)=c2ccc(n21)=C(c1ccccc1)C1=NC(=C3c2ccccc2)C=C1` was 98% (active); that for `NCCSC1(O)C(=O)c2ccccc2-c2ccccc21` (stereo not given) was 99% (active); that for `C/C=C(\C)C(=O)O[C@@H]1CC(C)(C)CC2C3=CCC4[C@]56CC[C@](O)(OC5)C(C)(C)C6CC[C@@]4(C)C3(C)CC[C@]21C(=O)O` (stereo not given in full) was 93% (active).
In the case of `CSC(=S)NN=C1CCCCC1`, the growth inhibition is 97% (active).
For `O=C1c2ccccc2C(O)(C#Cc2ccccc2)c2cnccc21` (stereo not given), the growth inhibition is 97% (active).
On the same count and under the same terms, the value for `CCCCCC(CCCCC)C(=O)O` was 48%; that for `CC(C)(N=Nc1ccc([N+](=O)[O-])cc1)[N+](=O)[O-]` was 98% (active); that for `CCCCCCCCCCCCCC(=O)N1CCOCC1` was 99% (active).
On the same count and under the same terms, the same measure for `CCOc1ccccc1-c1nc2c(s1)C(=O)c1ccccc1C2=O`: 98% (active).
Take `c1ccc2c(c1)C[n+]1ccc3ccccc3c1-c1c3ccccc3cc[n+]1C2`: the growth inhibition is 40%.
For the compound `Nc1cc2c(c[n+](CCCCCCCCCC[n+]3cc4c5ccccc5c(N)cc4c4ccccc43)c3ccccc23)c2ccccc12`, the growth inhibition is 95% (active).
On the same count and under the same terms, the same measure for `Cc1ccc(N=C(N)NN=C(c2ccc(Cl)cc2)c2ccc(Cl)cc2)cc1`: 35%.
Still for that read-out and setting: the value for `O/N=C(/C[n+]1csc2ccccc21)c1ccccc1` was 87% (active).
The same measure, in the same setting: the value for `COc1ccc(C2Oc3c(cccc3OC)C=C2[N+](=O)[O-])cc1` (stereo not given) was 96% (active); that for `O=C(O)c1c2c(cc3c1CC1(Cc4cc5c(cc4C1=O)CCC5)C3)CCC2` (stereo not given) was 57%; that for `CSc1ncnc2ncn(C3OC(CO)C(O)C3O)c12` (stereo not given) was 2%.
As for `CC1SC(=S)N(c2ccc(Cl)cc2)C1=O` (stereo not given), the growth inhibition is 47%.
Still for that read-out and setting: the value for `CCOC(=O)C(C(C)=O)C1=C(Cl)C(=O)c2ccccc2C1=O` (stereo not given) was 100% (active); that for `CC(C)(C)c1cc(C(O)(C(F)(F)F)C(F)(F)F)c(S)c(C(O)(C(F)(F)F)C(F)(F)F)c1` was 98% (active); that for `O=[N+]([O-])C1C(c2ccccc2)CC=CC1N1CCCC1` (stereo not given) was 97% (active).
On to `COc1ccc2nc3cc(Cl)ccc3c(NCCNc3c4ccc(Cl)cc4nc4ccc(OC)cc34)c2c1`, for which the growth inhibition was 99% (active).
Still for that read-out and setting: the value for `CCN(CC)CCNc1nc(N)c2nc(-c3ccccc3)c(-c3ccccc3)nc2n1` was 36%; that for `CC(=O)OCC(=O)[C@@]1(O)CC[C@H]2[C@@H]3CCC4=CC(=O)C=C[C@]4(C)[C@@]3(F)[C@@H](O)C[C@@]21C` was 59%; that for `O=Cc1cc(S(=O)(=O)c2ccc(O)c(C=O)c2)ccc1O` was 25%.
Consider `OCc1cccc2c1Oc1ccccc1S2`, for which the growth inhibition is 66%.
Still for that read-out and setting: the value for `O=C(CCN1CCCC1)c1ccc(Oc2ccc(F)cc2)cc1` was 60%; that for `Cc1ccccc1N1CCN(c2c3c(nc4ccccc24)CCCCC3)CC1` was 95% (active); that for `CNC(Cc1ccccc1)c1ccc(OC)c2ccccc12` (stereo not given) was -10%.
Still for that read-out and setting: the value for `CCCCN(CCCC)Cc1ccc(NC(C(=O)c2ccccc2)c2ccccc2)cc1` (stereo not given) was 86% (active); that for `CCS(=O)(=O)/C=C(\C#Cc1ccccc1)c1ccccc1` was 90% (active).
Same read-out and setting: the value for `CN(C)c1c([N+](=O)[O-])cc(N2C(=O)C=CC2=O)cc1[N+](=O)[O-]` was 100% (active).
`CNC(=N)c1ccc(NC(=N)c2ccc(NC(=O)c3ccc(C(=O)Nc4ccc(C(=N)Nc5ccc(C(=N)NC)cc5)cc4)cc3)cc2)cc1`: the growth inhibition is 61%.
For the compound `O=[N+]([O-])c1ccc(-c2nc3ccc(F)cc3[nH]2)o1`, the growth inhibition was 100% (active).
Consider `CCCCCCC(=O)CC(SCCN)c1ccccc1Cl` (stereo not given), for which the growth inhibition was 48%.
The same measure, in the same setting: the same measure for `O=C(CC(c1ccccc1Cl)C(C(=O)O)c1ccccc1)c1ccccc1` (stereo not given): 72% (active); for `CC([N+](=O)[O-])C1(O)C(=O)c2cccc3cccc1c23` (stereo not given): 96% (active).
The same measure, in the same setting: the value for `CC(=O)N(C1=C(Cl)C(=O)c2ccccc2C1=O)c1ccc(Cl)cc1` was 99% (active).
Take `CCOC(=N)CCCSSc1ccc(N=[N+]=[N-])cc1`: the growth inhibition was 97% (active).

These data come from PubChem BioAssay (NCI).
